# Source: PubChem BioAssay (EPA / NIEHS)
# Values joined by “and” are separate entries in the source; they are usually repeats but may differ in a detail not shown here. Equal entries are not always repeated. Results filed as inconclusive are left out. A structure can be active in one record and inactive in another. Active and inactive are the calls of the source. Rule for the calls, unless noted: active = hit-call score of the fitted dose curve at least 0.9, where 1 is the maximum; inactive = score below 0.9.
# Columns and labels:
# [1] = BSK_BT_Bcell_Proliferation: Viability Assessment in the BioMAP Diversity Plus: BT Assay for B cell Proliferation (AID 2284227); details: primary human B cells with PBMC
# Summary of the method: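 Using a human primary B cell–PBMC co-culture, the assay measures total protein by sulforhodamine B absorbance as a gauge of proliferation after 72 h. Analysis followed the positive fitting direction with DMSO as baseline.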
# [2] = read-out: Interleukin 6 (IL6), IL6 (gene 3569); assay: BSK_BT_xIL6: BioMAP Diversity Plus: BT Assay for Interleukin 6 (IL6) Biomarker Activity (AID 2284228); details: primary human B cells with PBMC
# Summary of the method: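 Secreted IL-6 in the primary human B cell plus PBMC system, measured by Luminex at 24 h post-chemical, DMSO as baseline. Alamar Blue viability: 75,000 cells/well, chemical 1 h before SEB/TSST-1 (20 ng/mL each), 90 h, then 6 h dye.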
# [3] = read-out: Interleukin 17A (IL17A), IL17A (gene 3605); assay: BSK_BT_xIL17A: BioMAP Diversity Plus: BT Assay for Interleukin 17A (IL17A) Biomarker Activity (AID 2284229); details: primary human B cells with PBMC
# Summary of the method: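 Luminex xMAP quantification of secreted IL-17A after 24 h chemical exposure of a primary human B cell/PBMC co-culture. Signal increases fitted relative to DMSO negative control.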
# [4] = read-out: Tumor necrosis factor (Homo sapiens) (UniProt P01375); assay: BSK_BT_xTNFa: BioMAP Diversity Plus: BT Assay for Tumor necrosis factor alpha (TNF-alpha) Biomarker Activity (AID 2284230); details: primary human B cells with PBMC
# Summary of the method: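 Endpoint derived in the positive direction versus DMSO vehicle. Cells: B cells together with PBMC, exposed 24 h before TNF-alpha in the medium was read on the Luminex xMAP platform.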
# [5] = read-out: Vascular cell adhesion molecule 1 (VCAM1), VCAM1 (gene 7412); assay: BSK_MyoF_VCAM1: BioMAP Diversity Plus: MyoF Assay for Vascular cell adhesion molecule 1 (VCAM1) Biomarker Activity (AID 2284231); details: primary human lung fibroblasts
# Summary of the method: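 ELISA readout of VCAM-1 on human lung fibroblast cultures 24 hours after dosing, analyzed for signal gain relative to DMSO. Overt cytotoxicity was checked by sulforhodamine B total-protein staining in parallel cultures.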
# [6] = read-out: Collagen I, COL1A1 (gene 1277); assay: BSK_MyoF_CollagenI: BioMAP Diversity Plus: MyoF Assay for Collagen I Biomarker Activity (AID 2284238); details: primary human lung fibroblasts
# Summary of the method: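 Collagen I levels measured by ELISA on human lung fibroblast cultures 24 h post-dosing, with curve fitting in the positive direction relative to DMSO; SRB staining of parallel wells marked cytotoxicity.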
# [7] = read-out: Collagen III, COL3A1 (gene 1281); assay: BSK_MyoF_CollagenIII: BioMAP Diversity Plus: MyoF Assay for Collagen III Biomarker Activity (AID 2284239); details: primary human lung fibroblasts
# Summary of the method: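 Collagen III biomarker quantified by ELISA in human lung fibroblast cultures 24 h after dosing. Activity fitted in the positive direction against DMSO as baseline.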
# [8] = CCTE_Mundy_HCI_hNP1_Casp3_7: CCTE's Caspase-Glo 3/7 Assay in human neuroprogenitor cells for Apoptosis, Mundy Lab (AID 2284240)
# Summary of the method: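 Luminescent caspase-3/7 readout, 26.5 h post-dose, in human neural progenitor cells from WA09 embryonic stem cells. Cells grew 40–44 h at 37 °C, 5% CO2 before chemical addition. Activity analysed as signal increase over DMSO baseline.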
# [9] = CCTE_Mundy_HCI_hNP1_CellTiter: CCTE's Cell Titer-Glo 2 Assay in human neuroprogenitor cells for Viability, Mundy Lab (AID 2284241; active = hit-call score of the fitted dose curve at least 0.9, where 1 is the maximum)
# Summary of the method: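 Viability read as luminescent ATP content (CellTiter-Glo, 30 min room temperature) twenty-four hours after dosing, relative to DMSO. Cells: WA09-derived hNP1 neuroprogenitors on poly-L-ornithine/laminin, plated 40 to 44 hours before chemical.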
# [10] = read-out: Interleukin 17F (IL17F), IL17F (gene 112744); assay: BSK_BT_xIL17F: BioMAP Diversity Plus: BT Assay for Interleukin 17F (IL17F) Biomarker Activity (AID 2284243); details: primary human B cells with PBMC
# Summary of the method: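 Human B cells co-cultured with PBMC; secreted IL-17F quantified by LumineX xMAP 24 hours after chemical dosing. Activity fitted in the positive direction against DMSO negative control as baseline.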
# [11] = read-out: Actin alpha 1 (ACTA1), ACTA1 (gene 58); assay: BSK_MyoF_ACTA1: BioMAP Diversity Plus: MyoF Assay for Actin alpha 1 (ACTA1) Biomarker Activity (AID 2284244); details: primary human lung fibroblasts
# Summary of the method: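 Human lung fibroblast (MyoF system) cultures dosed with test chemical; alpha-SMA measured by ELISA 24 h after dosing, normalized to DMSO control. Cytotoxicity tracked in parallel cultures by SRB total-protein staining.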
# [12] = read-out: Interleukin 2 (IL2), IL2 (gene 3558); assay: BSK_BT_xIL2: BioMAP Diversity Plus: BT Assay for Interleukin 2 (IL2) Biomarker Activity (AID 2284245); details: primary human B cells with PBMC
# Summary of the method: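 Human B cell plus PBMC co-culture, 24 h after chemical dosing; secreted IL-2 quantified by Luminex xMAP multiplex, fitted for signal gain against DMSO baseline.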
# [13] = read-out: Basic fibroblast growth factor (bFGF), FGF2 (gene 2247); assay: BSK_MyoF_bFGF: BioMAP Diversity Plus: MyoF Assay for Basic fibroblast growth factor (bFGF) Biomarker Activity (AID 2284246); details: primary human lung fibroblasts
# Summary of the method: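 Human lung fibroblast cultures were dosed and measured 24 h later in 96-well format. bFGF biomarker levels quantified by ELISA, with activity fitted in the positive direction against DMSO.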
# [14] = read-out: Collagen IV, COL4A1 (gene 1282); assay: BSK_MyoF_CollagenIV: BioMAP Diversity Plus: MyoF Assay for Collagen IV Biomarker Activity (AID 2284247); details: primary human lung fibroblasts
# Summary of the method: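 Primary human lung fibroblasts (MyoF system) dosed 24 h; Collagen IV measured by ELISA. Activity fitted in positive direction against DMSO; cytotoxicity tracked by SRB total-protein staining in parallel cultures.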
# [15] = CCTE_Mundy_HCI_Cortical_NOG_BPCount: CCTE's Neurite Outgrowth Assay in rat cortical cells for Branch Point Count, Mundy Lab (AID 2284237)
# Summary of the method: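 Measured 50.33 h after dosing, this morphology endpoint uses rat primary cortical cultures labelled for betaIII-tubulin. Branch points are quantified by high-content imaging, with DMSO as negative control and baseline.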
# [16] = CCTE_Mundy_HCI_Cortical_Synap_Neur_Matur_NeuronCount: CCTE's Synaptogenesis and Neurite Maturation Assay in rat cortical cells for Neuron Count, Mundy Lab (AID 2284242; active = hit-call score of the fitted dose curve at least 0.9, where 1 is the maximum;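 note: hits reduce neuron count versus DMSO baseline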)
# Summary of the method: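 Rat primary cortical cells, AraC added at DIV 5, dosed with media change from DIV 7 to DIV 12. Fixed, Hoechst-stained and immunolabelled for MAP2 and synaptophysin; neuron number counted by high-content imaging, loss fitted versus DMSO.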
# [17] = TAMU_PeakParms_SingleDonor1434_QT: Texas A&M University (TAMU) 1.5-hr Human Induced Pluripotent Stem Cell (iPSC)-derived Cardiomyocytes Calcium (Ca+2) Flux Assay for Cardiotoxicity: QT (decay-rise ratio) (AID 2284235; active = hit-call score of the fitted dose curve at least 0.9, where 1 is the maximum)
# Summary of the method: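 iPSC-derived cardiomyocytes (single donor 1434) dosed at 0.2, 1, 10, 100 uM final in 0.5% DMSO, 90 min at 37C. Ca2+ flux fluorescence decay/rise ratio; EC05 (5% increase versus DMSO) as POD, excluding beat-arrest and severe-notch data.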
# Chain of Tumor necrosis factor (Homo sapiens) (P01375 whole entry, looked up): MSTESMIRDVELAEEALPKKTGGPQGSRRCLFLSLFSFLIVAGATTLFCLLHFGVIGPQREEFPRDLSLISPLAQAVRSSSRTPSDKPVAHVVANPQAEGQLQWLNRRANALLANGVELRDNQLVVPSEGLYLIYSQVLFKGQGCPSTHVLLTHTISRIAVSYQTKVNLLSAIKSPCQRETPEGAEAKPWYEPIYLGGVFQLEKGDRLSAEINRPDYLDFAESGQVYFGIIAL
smiles,measurement,setting,value
O=C(O)C(F)(F)OC(F)(F)C(F)(F)OC(F)(F)F,AC50,[1],12.6 µM (active)
same,outcome,[1],inactive
same,outcome,[2],inactive
same,outcome,[3],inactive
same,outcome,[4],inactive
same,outcome,[5],inactive
same,outcome,[6],inactive
same,outcome,[7],inactive
same,outcome,[8],inactive
same,outcome,[9],inactive
same,outcome,[10],inactive
same,outcome,[11],inactive
same,outcome,[12],inactive
same,outcome,[13],inactive
same,outcome,[14],inactive
OCC(F)(F)OC(F)(F)C(F)(F)OC(F)(F)C(F)(F)OC(F)(F)F,AC50,[1],22.6 µM (active) and 52.7 µM (active)
same,AC50,[2],46.6 µM (active) and 45.2 µM (active)
same,AC50,[3],49.2 µM (active)
same,outcome,[3],inactive
same,AC50,[4],50.4 µM (active) and 30 µM (active)
same,AC50,[5],54.7 µM (active) and 40.5 µM (active)
same,AC50,[6],39.9 µM (active) and 22.1 µM (active)
same,AC50,[7],19.7 µM (active) and 23.9 µM (active)
same,outcome,[8],inactive
same,AC50,[10],30 µM (active) and 22.2 µM (active)
same,AC50,[11],18.3 µM (active) and 11.5 µM (active)
same,AC50,[12],53.9 µM (active) and 23.4 µM (active)
same,outcome,[13],inactive
same,outcome,[14],inactive
CCCCOCCOP(=O)(OCCOCCCC)OCCOCCCC,outcome,[1],inactive
same,outcome,[2],inactive
same,outcome,[3],inactive
same,AC50,[4],0.015 µM (active)
same,outcome,[5],inactive
same,outcome,[6],inactive
same,outcome,[7],inactive
same,outcome,[10],inactive
same,outcome,[11],inactive
same,outcome,[12],inactive
same,outcome,[13],inactive
same,outcome,[14],inactive
CCOP(=S)(S)OCC,outcome,[1],inactive
same,outcome,[2],inactive
same,outcome,[3],inactive
same,outcome,[4],inactive
same,outcome,[5],inactive
same,outcome,[6],inactive
same,outcome,[7],inactive
same,outcome,[10],inactive
same,outcome,[11],inactive
same,outcome,[12],inactive
same,outcome,[13],inactive
same,outcome,[14],inactive
CCOc1ccc(C(C)(C)COCc2cccc(Oc3ccccc3)c2)cc1,outcome,[15],inactive
same,outcome,[8],inactive
same,outcome,[9],inactive
same,AC50,[16],15 µM (active)
O=P(Oc1ccccc1)(Oc1ccccc1)Oc1ccccc1,outcome,[17],inactive
O=S1(=O)OCC2C(CO1)C1(Cl)C(Cl)=C(Cl)C2(Cl)C1(Cl)Cl (configuration not stated),AC50,[1],25.9 µM (active)
same,AC50,[2],33 µM (active)
same,AC50,[3],16.1 µM (active)
same,AC50,[4],31 µM (active)
same,outcome,[5],inactive
same,outcome,[6],inactive
same,outcome,[7],inactive
same,AC50,[10],28.3 µM (active)
same,outcome,[11],inactive
same,AC50,[12],20 µM (active)
same,outcome,[13],inactive
same,outcome,[14],inactive
C=CC(=O)OCC(CC)(COC(=O)C=C)COC(=O)C=C,AC50,[1],2.36 µM (active)
same,AC50,[2],1.46 µM (active)
same,AC50,[3],2.18 µM (active)
same,AC50,[4],2.61 µM (active)
same,AC50,[5],2.5 µM (active)
same,AC50,[6],4.69 µM (active)
same,AC50,[7],4.87 µM (active)
same,AC50,[10],1.87 µM (active)
same,AC50,[11],2.93 µM (active)
same,AC50,[12],2.34 µM (active)
same,AC50,[13],4.36 µM (active)
same,AC50,[14],2.87 µM (active)
